Screening results: PubChem BioAssay, Broad Institute
Casp6 inh: blocks human caspase-6 cleavage activity | inhibition, % at 12.5 µM | 0.53% of 350,000 active | P55212 | purified caspase-6, Z-VEID-R110 cleavage fluorescence;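 active = mean inhibition across replicates at least about 35%, with every replicate also reaching that limit, limit read from the data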;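 also: 0% = median of neutral control wells and 100% = no fluorescence left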
NSD2 inh: NSD2 (human) methyltransferase inhibition. O96028. AID 743445. inhibition, % at 12.5 µM. NSD2 peptide methylation, AlphaScreen, 120 min. 0.54% of 310,000 active; in the data active = inhibition above about 50%
RAD52 inh: RAD52 (human) annealing inhibition | P43351 | recombinant RAD52 DNA annealing, FRET fluorescence | inhibition, % at 18.7 µM | 0.46% of 360,000 active | AID 651710;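 active = every replicate showing at least 50% inhibition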
MLL AF4-AF9 inh: inhibitors of human MLL-AF4/AF9 interaction. P42568. AlphaScreen, biotin-AF4 peptide binding to FLAG-AF9. inhibition, % at 10 µM. 0.47% of 350,000 active;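 active = every replicate reaching a set inhibition limit, whatever the replicate mean, cut at about 25% in these data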;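 also: 0% = plate neutral control median and 100% = total signal loss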
rRNA inh HTS: selective bacterial rRNA inhibition in E. coli | E. coli WT GFP vs humanized-ribosome RFP mutants, fluorescence, 24 h; active compounds read low; DMSO median 0, no signal -100 | GFP signal change (wild-type ribosome), % (concentration not given with the values) | 1.6% of 350,000 active | AID 720706;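 active = significant combined selectivity score with lowered wild-type GFP, culture density cut under 30%, mutant RFP and density less affected; inactive = any of these conditions unmet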
AlphaScreen art: interferes with AlphaScreen signal, flagging NSD2 false positives; AlphaScreen artifact counterscreen, preloaded methylated H4 peptide; shares compounds with NSD2 inh; AC35, µM (titrated, usually from 10 µM), without a hit: at the top dose activity change, negative = signal loss; 9.4% of 1,500 active; call rule not given here
The depositor's hits bear a star. A selection: hits, their analogues and other compounds. The true share with any hit is near 2.5%.

For COc1cc(/C=C/c2nc3ccccc3c(=O)[nH]2)cc(Cl)c1O the results were Casp6 inh 6, NSD2 inh 82*, RAD52 inh -28, MLL AF4-AF9 inh -1, rRNA inh HTS 9 and AlphaScreen art -6%.
`C[C@@H]1CN([C@H](C)CO)C(=O)c2cccc(NC(=O)C3CCCCC3)c2O[C@H]1CN(C)CC1CC1` gave Casp6 inh 2, RAD52 inh 1, MLL AF4-AF9 inh -1 and rRNA inh HTS -2.
C[C@H](CO)N1C[C@H](C)[C@H](CN(C)S(=O)(=O)c2ccc(F)cc2)Oc2ccc(NC(=O)Nc3ccc(F)cc3)cc2C1=O was read as RAD52 inh -15, MLL AF4-AF9 inh 4 and rRNA inh HTS 2.
Screening CCC(=O)N1CC2(C1)[C@H](c1ccc(-c3ccccc3)cc1)[C@@H](CO)N2C(C)=O returned Casp6 inh 1, RAD52 inh -24, MLL AF4-AF9 inh 1 and rRNA inh HTS -2.
Screening CCOc1cc2[nH]c(=S)n(Cc3ccc(C(=O)NCC(OC)OC)cc3)c(=O)c2cc1OCC returned NSD2 inh 0.
`O=c1[nH]n2c(=O)c3c([nH]c2c1N=Nc1cccc(C(F)(F)F)c1)CCCC3` gave NSD2 inh 125* and AlphaScreen art -8%.
For COc1ccccc1NC(=O)N1CCCCN2[C@H](C1)[C@@H](c1ccc(C#CC3CC3)cc1)[C@@H]2CO the results were Casp6 inh 2, RAD52 inh -18 and MLL AF4-AF9 inh 11.
O=C(CC(=O)NCCc1ccccc1)NCCc1ccccc1 was read as Casp6 inh -4, NSD2 inh 124*, RAD52 inh -7, MLL AF4-AF9 inh -2, rRNA inh HTS -1 and AlphaScreen art -1%.
Screening Cc1[nH]n(-c2ccccc2)c(=O)c1C(C[N+](=O)[O-])c1ccc(Cl)cc1 (centres undefined) returned NSD2 inh 100* and AlphaScreen art 0%.
`CS(=O)(=O)Nc1ccc2c(c1)[C@@H]1C[C@H](CC(=O)NCc3cccnc3)O[C@H](CO)[C@@H]1O2` gave Casp6 inh 0, RAD52 inh 13, MLL AF4-AF9 inh -1 and rRNA inh HTS 0.
For COc1ccc(CCNc2nc(-c3ccc(O)cc3)cs2)cc1OC the results were Casp6 inh 0, NSD2 inh 5, RAD52 inh -10, MLL AF4-AF9 inh 4 and rRNA inh HTS -21.
CCN(CC)CCCN=Cc1c(-c2ccccc2)[nH]n(-c2nc3ccccc3s2)c1=O was read as Casp6 inh -33, NSD2 inh 75*, RAD52 inh 23, MLL AF4-AF9 inh 12, rRNA inh HTS -24 and AlphaScreen art -5%.
O=C(C[C@H]1CC[C@H]2[C@@H](COC[C@H](O)CN2C(=O)Cc2ccccc2)O1)NC1CCCC1 was read as Casp6 inh 1, RAD52 inh -7, MLL AF4-AF9 inh 1 and rRNA inh HTS -3.
Screening O=C(O)c1ccc(CSc2n[nH]c(-c3ccco3)n2)cc1 returned NSD2 inh 108* and AlphaScreen art -5%.
`O=C(C[C@H]1CC[C@@H](NC(=O)c2ccccc2)[C@H](CO)O1)NCc1ccc(Oc2ccccc2)cc1` gave Casp6 inh 2, RAD52 inh 2, MLL AF4-AF9 inh -2 and rRNA inh HTS -7.
`C=CCn1c(SCc2ccc(C#N)cc2)nnc1-c1ccc(C)cc1` gave NSD2 inh 61* and AlphaScreen art -2%.
`COC(=O)C1=C(C)N(Cc2ccc(Br)cc2)C(=S)NC1c1cccc(OC)c1` (centres undefined) gave Casp6 inh -1, NSD2 inh -1, RAD52 inh -10 and rRNA inh HTS 0.
CCCC(=O)Nc1ccc2c(c1)C(=O)N(C)C[C@H](OC)[C@H](C)CN(Cc1ccncc1)[C@@H](C)CO2 was read as rRNA inh HTS -2.
